29 compounds from PubChem BioAssay (EPA / NIEHS) can be followed below.

Calls of active or inactive are those of the source. How the source made its calls: active means hit-call score of the fitted dose curve at least 0.9, where 1 is the maximum; inactive means score below 0.9.

Cellular tumor antigen p53 (Homo sapiens), sequence (P04637 whole entry, looked up): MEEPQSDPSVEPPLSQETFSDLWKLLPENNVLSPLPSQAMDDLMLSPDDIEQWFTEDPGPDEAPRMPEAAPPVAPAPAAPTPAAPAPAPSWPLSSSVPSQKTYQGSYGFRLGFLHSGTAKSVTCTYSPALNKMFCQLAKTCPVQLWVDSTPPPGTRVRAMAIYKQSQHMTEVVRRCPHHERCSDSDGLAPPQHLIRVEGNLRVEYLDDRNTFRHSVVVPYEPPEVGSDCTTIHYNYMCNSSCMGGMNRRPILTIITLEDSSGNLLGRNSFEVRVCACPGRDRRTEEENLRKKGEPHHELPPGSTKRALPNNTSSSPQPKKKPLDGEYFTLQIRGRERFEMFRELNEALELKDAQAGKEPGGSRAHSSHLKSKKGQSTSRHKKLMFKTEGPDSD

One assay concerns the target Cellular tumor antigen p53 (Homo sapiens) (UniProt P04637). In words: ATG_p53_CIS: Attagene CIS-FACTORIAL HepG2 Assay for human p53 Transcription Factor (AID 2282994). The note with it: HepG2 p53 cis-element reporter, Attagene mRNA; actives raise or lower the signal. The method in brief: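 Using HepG2 hepatoma cells carrying cis-acting multiplexed reporters, mRNA induction is detected after a 24 h exposure. Gain- and loss-of-signal responses are fitted relative to DMSO-treated cells.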
`CC(=O)OC(c1ccccc1)C(Cl)(Cl)Cl` (stereo unspecified): the call was inactive.
Same read-out and setting: the same measure for `C=C(C)C#N`: “inactive”.
Still for that read-out and setting: the same measure for `ClC1=C(Cl)[C@]2(Cl)[C@H]3[C@H]([C@H]4C=C[C@H]3C4)[C@@]1(Cl)C2(Cl)Cl`: “inactive”.
Same read-out and setting: as for `COc1cccc(C=O)c1`, the entry is “inactive”.
For orientation: AC50 means the concentration at which the activity in the assay is half-maximal. In the case of `CC(C)(c1ccc(OCC2CO2)cc1)c1ccc(OCC2CO2)cc1` (stereo unspecified), the concentration at half-maximal activity (AC50) was 56.2 µM (active).
Regarding `CN(C)P(=O)(N(C)C)N(C)C`, the compound was classed as inactive.
As to `COc1ccc(C=O)cc1OC`, the outcome was inactive.
On the same count and under the same terms, the same measure for `ClC1(Cl)C2(Cl)C3(Cl)C4(Cl)C(Cl)(Cl)C5(Cl)C3(Cl)C1(Cl)C5(Cl)C24Cl` (stereo unspecified): “inactive”.
For `Nc1cccc2ccccc12`, the compound was classed as inactive.
Turning to `CC(=O)C(Cl)C(=O)N(C)C` (stereo unspecified), the AC50 is 178 µM (active).
As to `Cl/C=C\C[N+]12CN3CN(CN(C3)C1)C2`, the AC50 is 173 µM (active).
On to `O=C(Cc1ccccc1)c1ccccc1`, for which the result was inactive.
Same read-out and setting: the same measure for `CCCCOCCOC(C)=O`: “inactive”.
As for `CCC(=O)C(CC(C)N(C)C)(c1ccccc1)c1ccccc1` (stereo unspecified), the AC50 was 48.9 µM (active).
Take `CCOC(=O)CP(=O)(OCC)OCC`: the compound was classed as inactive.
As to `COC(=O)Cc1ccccc1`, the outcome was inactive.
Regarding `Oc1cccc2cccnc12`, the call was inactive.
The same measure, in the same setting: the same measure for `O=S(=O)(c1ccc(Cl)cc1)c1ccc(Cl)cc1`: “inactive”.
Still for that read-out and setting: as for `ClC1=C(Cl)[C@]2(Cl)[C@@H]3[C@@H](Cl)[C@@H](Cl)C[C@@H]3[C@@]1(Cl)C2(Cl)Cl`, the entry is “inactive”; as for `Nc1ccc(-c2ccc(N)c(Cl)c2)cc1Cl`, “inactive”.
On the same count and under the same terms, as for `C1CCC(NC2CCCCC2)CC1`, the entry is “inactive”.
In the case of `COP(=S)(OC)Oc1ccc(Sc2ccc(OP(=S)(OC)OC)cc2)cc1`, the call was inactive.
Same read-out and setting: as for `ClCC(Cl)CCl`, the entry is “inactive”.
On the same count and under the same terms, as for `CCOP(OCC)OCC`, the entry is “inactive”.

Read-out in a further assay: not listed separately
The experiment in a line: BSK_3C_TissueFactor: BioMAP Diversity Plus: 3C Assay for Tissue Factor Biomarker Activity (AID 2282997). The note with it: BioMAP 3C HUVEC, tissue factor biomarker readout; actives raise or lower the signal. The method in brief: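 ELISA read-out of Tissue Factor levels on human umbilical vein endothelium collected 24 h after chemical dosing. Gain or loss of signal was fitted relative to DMSO.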
`CC(=O)OC(c1ccccc1)C(Cl)(Cl)Cl` (stereo unspecified): the result was inactive.
Consider `ClC1=C(Cl)[C@]2(Cl)[C@H]3[C@H]([C@H]4C=C[C@H]3C4)[C@@]1(Cl)C2(Cl)Cl`, for which the AC50 is 2.35 µM (active).
Turning to `CCOP(=S)(OCC)Oc1ccc(S(C)=O)cc1` (stereo unspecified), the result was inactive.
Still for that read-out and setting: the same measure for `CCCCCCCCC(=O)NCc1ccc(O)c(OC)c1`: “inactive”; for `ClC1(Cl)C2(Cl)C3(Cl)C4(Cl)C(Cl)(Cl)C5(Cl)C3(Cl)C1(Cl)C5(Cl)C24Cl` (stereo unspecified): “inactive”.
`Nc1cccc2ccccc12`: the AC50 was 12.4 µM (active).
Still for that read-out and setting: the same measure for `CC(=O)C(Cl)C(=O)N(C)C` (stereo unspecified): 5.13 µM (active).
Still for that read-out and setting: as for `ClC(Cl)=C(Cl)C(Cl)=C(Cl)Cl`, the figure is 14.6 µM (active).
As for `CCC(=O)C(CC(C)N(C)C)(c1ccccc1)c1ccccc1` (stereo unspecified), the result was inactive.
In the case of `COC(=O)Cc1ccccc1`, the outcome was inactive.
Same read-out and setting: as for `Oc1cccc2cccnc12`, the entry is “inactive”; as for `O=S(=O)(c1ccc(Cl)cc1)c1ccc(Cl)cc1`, “inactive”.
For the compound `CC1(C)Cc2cccc(O)c2O1`, the result was inactive.
Same read-out and setting: as for `NC(=S)Nc1ccccc1`, the entry is “inactive”.
Same read-out and setting: as for `Nc1ccc(-c2ccc(N)c(Cl)c2)cc1Cl`, the entry is “inactive”.
Same read-out and setting: the same measure for `COP(=S)(OC)Oc1ccc(Sc2ccc(OP(=S)(OC)OC)cc2)cc1`: “inactive”.
Turning to `ClCC(Cl)CCl`, the result was inactive.
